Reference: PubChem BioAssay (EPA / NIEHS)
Active and inactive are the calls of the source. Rule for the calls: active = hit-call score of the fitted dose curve at least 0.9, where 1 is the maximum; inactive = score below 0.9.

experiment: ATG_TAL_CIS: Attagene CIS-FACTORIAL HepG2 Assay for human TAL Basal Promoter (AID 2282966); conditions: HepG2 Attagene cis-factorial TAL promoter reporter; actives raise or lower the signal;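 note: background control endpoint measuring basal TAL promoter reporter mRNA not a specific factor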
Procedure, shortened: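 Steps: transfect HepG2 with multiple reporter transcription units; dose 24 h; isolate RNA, reverse-transcribe, PCR-amplify, label with 6-FAM, digest with HpaI; resolve by capillary electrophoresis. Bidirectional fitting against DMSO baseline.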

| SMILES | outcome | AC50 |
| --- | --- | --- |
| c1ccc2c(c1)CCCC2 | inactive |  |
| CCOC(=O)C1OC1(C)c1ccccc1 (centres undefined) | inactive |  |
| [Cl][Sb]([Cl])[Cl] | inactive |  |
| COc1ncc(F)c2nc(S(=O)(=O)Nc3c(F)cccc3F)nn12 | inactive |  |
| CC(C)[C@@H](C(=O)O[C@@H](C#N)c1cccc(Oc2ccccc2)c1)c1ccc(Cl)cc1 | inactive |  |
| C[C@]12CC[C@H]3[C@@H](CC[C@@]45O[C@@H]4C(O)=C(C#N)C[C@]35C)[C@@H]1CC[C@@H]2O | inactive |  |
| O=[N+]([O-])c1cc([N+](=O)[O-])c2ccccc2c1 | inactive |  |
| O=C(O)C(Br)Br | inactive |  |
| C=CC(=O)OCCO | inactive |  |
| CCCCCCCCCCCCCCCC[N+](C)(C)C |  | 138 µM (active) |

experiment: ATG_TGFb_CIS: Attagene CIS-FACTORIAL HepG2 Assay for human Transforming Growth Factor (TGF) (AID 2282967); conditions: HepG2 Attagene CIS TGFb reporter, mRNA transcription; actives raise or lower the signal
Procedure, shortened: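 Liver HepG2 line, cis-factorial reporter panel, 24 h dosing. Quantitation: RT-PCR products labeled with 6-FAM, cut with HpaI, resolved by capillary electrophoresis; DMSO-referenced bidirectional analysis.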

| SMILES | outcome |
| --- | --- |
| CCCCCCCCCCCC#N | inactive |
| O=C(NC(=O)c1c(F)cccc1F)Nc1ccc(Oc2ccc(C(F)(F)F)cc2Cl)cc1F | inactive |
| CC1CCCC1.[C-]#[O+].[C-]#[O+].[C-]#[O+].[Mn] | inactive |
| CCCCNP(N)(N)=S | inactive |
| CC(=O)C=Cc1ccccc1 | inactive |
| CCC(=O)c1ccc(Cl)cc1 | inactive |
| C=CC(=O)OC | inactive |
| CC(C)CCCCCCCOC(=O)c1ccccc1C(=O)OCCCCCCCC(C)C | inactive |
| CN(C)N | inactive |
| CN1C[C@H](C(=O)N[C@]2(C)O[C@@]3(O)[C@@H]4CCCN4C(=O)[C@H](Cc4ccccc4)N3C2=O)C=C2c3cccc4[nH]cc(c34)C[C@H]21 | inactive |
| O=[N+]([O-])C=Cc1ccccc1 | inactive |
| Nc1ccc(Cl)c(Cl)c1 | inactive |
| CCCCOP(=O)(O)OCCCC | inactive |
| O=C(O)CCl | inactive |
| CC(O)CN(CC(C)O)CC(C)O (centres undefined) | inactive |
| Nc1cc(Cl)cc(Cl)c1 | inactive |
| C=CCO | inactive |
| COC(=O)COc1ccc(Cl)cc1Cl | inactive |
| [CH3][Sn]([Cl])([Cl])[Cl] | inactive |
| CC(=O)c1cc2c(cc1C)C(C)(C)C(C)CC2(C)C (centres undefined) | inactive |
| Nc1ccc(-c2ccc(N)c(N)c2)cc1N | inactive |
| c1cc(OCC2CO2)ccc1Cc1ccc(OCC2CO2)cc1 (centres undefined) | inactive |
| CCOC(=O)C1OC1(C)c1ccccc1 (centres undefined) | inactive |
| COc1ncc(F)c2nc(S(=O)(=O)Nc3c(F)cccc3F)nn12 | inactive |
| CC(C)[C@@H](C(=O)O[C@@H](C#N)c1cccc(Oc2ccccc2)c1)c1ccc(Cl)cc1 | inactive |
| C[C@]12CC[C@H]3[C@@H](CC[C@@]45O[C@@H]4C(O)=C(C#N)C[C@]35C)[C@@H]1CC[C@@H]2O | inactive |
| O=[N+]([O-])c1cc([N+](=O)[O-])c2ccccc2c1 | inactive |
| O=C(O)C(Br)Br | inactive |
| CCCCCCCCCCCCCCCC[N+](C)(C)C | inactive |
